From PubChem BioAssay AID1942 (Johns Hopkins Ion Channel Center, 2009)
Out of some 2,400 compounds screened, about 580 (24%) were called active.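 The calls were made as follows: active = activity change at or above the mean plus 3 SD of buffer wells without dofetilide, per plate; inactive = the rest.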 A selection follows.

Target: Potassium voltage-gated channel subfamily KQT member 2 (Rattus norvegicus) (UniProt O88943)
Test: rat KCNQ2 channel activation by compounds alone, confirmation, counter-screen for hERG block protector project, cell-based, CHO, FluxOR thallium flux (AID 1942);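 also: normalized value minus buffer-control mean plus three SD of buffer wells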
Conditions: CHO-KCNQ2 cells, FluxOR thallium flux fluorescence; at 10 µM; active compounds read high

Chain of Potassium voltage-gated channel subfamily KQT member 2 (Rattus norvegicus) (O88943 whole entry, looked up): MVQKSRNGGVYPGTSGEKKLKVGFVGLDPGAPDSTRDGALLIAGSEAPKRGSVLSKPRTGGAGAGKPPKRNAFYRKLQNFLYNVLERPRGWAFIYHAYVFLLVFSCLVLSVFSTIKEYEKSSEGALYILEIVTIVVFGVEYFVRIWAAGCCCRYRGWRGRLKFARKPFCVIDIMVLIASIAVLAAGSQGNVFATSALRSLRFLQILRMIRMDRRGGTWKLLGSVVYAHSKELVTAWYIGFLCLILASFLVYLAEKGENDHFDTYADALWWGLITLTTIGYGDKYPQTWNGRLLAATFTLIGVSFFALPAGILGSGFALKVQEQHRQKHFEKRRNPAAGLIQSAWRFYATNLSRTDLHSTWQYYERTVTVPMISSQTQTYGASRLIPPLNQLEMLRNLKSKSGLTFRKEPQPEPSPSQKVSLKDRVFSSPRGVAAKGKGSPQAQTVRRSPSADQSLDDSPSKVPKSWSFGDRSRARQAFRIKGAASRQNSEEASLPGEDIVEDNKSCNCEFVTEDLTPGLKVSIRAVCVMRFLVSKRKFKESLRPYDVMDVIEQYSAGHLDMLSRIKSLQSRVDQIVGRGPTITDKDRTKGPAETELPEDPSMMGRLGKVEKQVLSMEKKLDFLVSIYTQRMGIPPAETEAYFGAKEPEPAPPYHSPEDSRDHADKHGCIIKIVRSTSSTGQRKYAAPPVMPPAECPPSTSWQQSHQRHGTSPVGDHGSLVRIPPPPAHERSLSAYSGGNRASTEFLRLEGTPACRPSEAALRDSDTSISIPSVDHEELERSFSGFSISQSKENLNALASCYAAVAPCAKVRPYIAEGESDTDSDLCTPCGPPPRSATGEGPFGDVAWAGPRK

Question: Cc1nc2ccccc2n1-c1ccccc1 was tested. Which activity change, less the hit threshold did it give?
Answer: The activity change, less the hit threshold was -4.2% (inactive).

Question: Which activity change, less the hit threshold does the source give for Cc1nnc(NC(=O)CN2CCN(Cc3ccc(F)cc3Cl)CC2)s1 here?
Answer: The activity change, less the hit threshold was -27.8% (inactive).

Question: For COCCCNC(=O)CC(NS(=O)(=O)c1ccc(F)cc1)c1ccc(OC)cc1 (stereo unspecified), which activity change, less the hit threshold is on record?
Answer: The activity change, less the hit threshold was -22.5% (inactive).

Question: For COc1ccc(CCNC(=O)CSc2ccc3nnc(CCNC(=O)c4ccccc4)n3n2)cc1OC, which activity change, less the hit threshold is on record?
Answer: The activity change, less the hit threshold was -18.6% (inactive).

Question: For COc1ccc(C(=O)O)cc1S(=O)(=O)Nc1cccc(C(F)(F)F)c1, which activity change, less the hit threshold is on record?
Answer: The activity change, less the hit threshold was -13.4% (inactive).

Question: Which activity change, less the hit threshold does the source give for Cc1ccc(/C=C/C(=O)c2ccccc(=O)c2O)c(C)c1 here?
Answer: The activity change, less the hit threshold was 40.1% (active).

Question: Which activity change, less the hit threshold does the source give for CCCCCCCc1c(O)nc(SCC(=O)O)[nH]c1=O here?
Answer: The activity change, less the hit threshold was -8.4% (inactive).

Question: Which activity change, less the hit threshold does the source give for CCCN1CCC(NC(=O)CC2C(=O)NCCN2Cc2cccc(OC)c2)CC1 (stereo unspecified) here?
Answer: The activity change, less the hit threshold was -17.9% (inactive).

Question: How did the activity change, less the hit threshold turn out when C/C=C(\C)CN1CCN(c2cccc(C)c2C)CC1 was run?
Answer: Its activity change, less the hit threshold is -16.9% (inactive).

Question: Which activity change, less the hit threshold does the source give for O=C(NC(=S)NCCC1=CCCCC1)c1ccc(Br)o1 here?
Answer: Its activity change, less the hit threshold is 3.5% (active).

Question: How did the activity change, less the hit threshold turn out when COc1ccccc1NC(=O)Cc1nnc(SCC(=O)Nc2nccs2)n1C was run?
Answer: The activity change, less the hit threshold was -13.3% (inactive).

Question: Cn1c(CNC(=O)CNC(=O)c2ccc(F)cc2)cc(=O)n(C)c1=O was tested. Which activity change, less the hit threshold did it give?
Answer: The activity change, less the hit threshold was -10.8% (inactive).

Question: With CCOc1ccccc1Nc1nc(-c2sc(C)nc2C)cs1 as the compound, how does the activity change, less the hit threshold read?
Answer: Its activity change, less the hit threshold is -22% (inactive).

Question: CC(=O)c1c(N)[nH]c(-c2ccccc2)nc1=S was tested. Which activity change, less the hit threshold did it give?
Answer: Its activity change, less the hit threshold is -0.2% (inactive).

Question: With Cc1cc(NC(=O)Cn2c(=O)n(Cc3ccccc3)c(=O)c3ccccc32)no1 as the compound, how does the activity change, less the hit threshold read?
Answer: Its activity change, less the hit threshold is -19.9% (inactive).

Question: Which activity change, less the hit threshold does the source give for CCOC(=O)c1c(NC(=S)NC)sc2c1CC(C)(C)SC2 here?
Answer: The activity change, less the hit threshold was 97.7% (active).

Question: How did the activity change, less the hit threshold turn out when CCOC(=O)c1sc(NC(=S)NC(=O)c2ccc(OC)cc2)nc1C was run?
Answer: The activity change, less the hit threshold was -10.9% (inactive).

Question: COc1ccc(NC(=O)CC23CC4CC(CC(C4)C2)C3)cn1 was tested. Which activity change, less the hit threshold did it give?
Answer: The activity change, less the hit threshold was 44.4% (active).

Question: CC(C)CC(=O)Nc1nc(=S)ss1 was tested. Which activity change, less the hit threshold did it give?
Answer: Its activity change, less the hit threshold is -15.9% (inactive).

Question: For Cc1cc(-c2cccc(Br)c2)c(C#N)c(N)n1, which activity change, less the hit threshold is on record?
Answer: Its activity change, less the hit threshold is -13.8% (inactive).

Question: For NC(=O)Cn1c2[n+](c3ccccc31)CC(O)CS2 (stereo unspecified), which activity change, less the hit threshold is on record?
Answer: The activity change, less the hit threshold was -19.2% (inactive).

Question: S=c1nc(-c2ccccc2)[nH]n1-c1ccccc1 was tested. Which activity change, less the hit threshold did it give?
Answer: The activity change, less the hit threshold was 51.8% (active).

Question: CCOc1ccc(NC(=O)CN(C)C(=O)c2c(-c3c(F)cccc3Cl)noc2C)cc1OCC was tested. Which activity change, less the hit threshold did it give?
Answer: Its activity change, less the hit threshold is -16.8% (inactive).

Question: With COc1ccc(-c2cc(C(=O)N3CCCC3)no2)cc1 as the compound, how does the activity change, less the hit threshold read?
Answer: The activity change, less the hit threshold was -9% (inactive).

Question: For C[n+]1ccccc1/C=C/c1ccc(C#N)cc1, which activity change, less the hit threshold is on record?
Answer: The activity change, less the hit threshold was -12.2% (inactive).

Question: With Cc1nnc(N2C(=O)C(=O)/C(=C(\O)c3ccc4c(c3)CC(C)O4)C2c2ccccc2)s1 (stereo unspecified) as the compound, how does the activity change, less the hit threshold read?
Answer: The activity change, less the hit threshold was -7.2% (inactive).

Question: How did the activity change, less the hit threshold turn out when CN(C(=O)c1ccc(Cl)c(S(=O)(=O)N2CCOCC2)c1)c1ccccc1C(=O)O was run?
Answer: The activity change, less the hit threshold was -1.7% (inactive).

Question: NC(=O)c1ccsc1NC(=O)CS(=O)(=O)c1ccccc1 was tested. Which activity change, less the hit threshold did it give?
Answer: Its activity change, less the hit threshold is -4.3% (inactive).

Question: For COc1cc(S(=O)(=O)Nc2c(C)cc(C)cc2C)ccc1Cl, which activity change, less the hit threshold is on record?
Answer: The activity change, less the hit threshold was -20.6% (inactive).

Question: How did the activity change, less the hit threshold turn out when CC(=O)c1sc(-c2ccc(F)cc2)cc1NS(=O)(=O)c1ccc(C)cc1 was run?
Answer: The activity change, less the hit threshold was -14.9% (inactive).

Question: Cn1c(=O)c2sc3c(c2n(CC(=O)Nc2ccccc2)c1=O)COC(C)(C)C3 was tested. Which activity change, less the hit threshold did it give?
Answer: The activity change, less the hit threshold was -11.1% (inactive).

Question: Which activity change, less the hit threshold does the source give for COC(=O)C1=C(C)N(CC2CCCO2)C(=O)/C1=C\c1ccc(O)cc1 (stereo unspecified) here?
Answer: Its activity change, less the hit threshold is -0.1% (inactive).

Question: Which activity change, less the hit threshold does the source give for Cc1nonc1OCCNc1ccc([N+](=O)[O-])cc1 here?
Answer: Its activity change, less the hit threshold is -8.5% (inactive).

Question: How did the activity change, less the hit threshold turn out when O=C(COc1ccccc1)NC(=S)N1CCc2ccccc21 was run?
Answer: Its activity change, less the hit threshold is 2.7% (active).

Question: With O=C(O)c1cccc(C(=O)Nc2cccc(NC(=O)C3CCCO3)c2)c1 (stereo unspecified) as the compound, how does the activity change, less the hit threshold read?
Answer: The activity change, less the hit threshold was -21.4% (inactive).

Question: For Cc1nc(NC(=O)c2ccco2)sc1C(=O)O, which activity change, less the hit threshold is on record?
Answer: The activity change, less the hit threshold was -11.4% (inactive).

Question: How did the activity change, less the hit threshold turn out when CCC(C)c1ccccc1NC(=S)NC(=O)c1ccco1 (stereo unspecified) was run?
Answer: The activity change, less the hit threshold was 60.2% (active).

Question: Cc1cc(-c2csc3nc[nH]c(=S)c23)cc(C)c1C was tested. Which activity change, less the hit threshold did it give?
Answer: The activity change, less the hit threshold was 33.7% (active).

Question: With O=C(NCCCN1CCCC1=O)c1ccc(OC(F)(F)F)cc1 as the compound, how does the activity change, less the hit threshold read?
Answer: The activity change, less the hit threshold was -19.5% (inactive).

Question: With O=C(NC(=S)Nc1nc(-c2ccc([N+](=O)[O-])cc2)cs1)c1ccco1 as the compound, how does the activity change, less the hit threshold read?
Answer: Its activity change, less the hit threshold is 20.1% (active).

Question: How did the activity change, less the hit threshold turn out when O=C(COc1ccccc1)Nc1ccc(S(=O)(=O)Nc2ccccn2)cc1 was run?
Answer: Its activity change, less the hit threshold is -14.4% (inactive).

Question: Which activity change, less the hit threshold does the source give for COc1ccc(CN2CCn3ncc(C(=O)Nc4ccccc4)c3C2=O)cc1 here?
Answer: The activity change, less the hit threshold was -13.1% (inactive).

Question: CCCN(CCC)C(=S)NC(=O)c1ccc(Cl)cc1Cl was tested. Which activity change, less the hit threshold did it give?
Answer: The activity change, less the hit threshold was 55% (active).

Question: COc1ccc(C(=O)NC2CC3CCCC(C2)N3Cc2ccccc2)cc1 (stereo unspecified) was tested. Which activity change, less the hit threshold did it give?
Answer: The activity change, less the hit threshold was -27.5% (inactive).

Question: With Cc1nn(-c2ccccc2)c(N2CCCC2)c1/C=N/O as the compound, how does the activity change, less the hit threshold read?
Answer: The activity change, less the hit threshold was -13.5% (inactive).

Question: Which activity change, less the hit threshold does the source give for CC/C(=N\NC(=S)Nc1cccc(C)c1)c1ccccc1 here?
Answer: Its activity change, less the hit threshold is -13% (inactive).

Question: COC(=O)CSc1nc2c(c(-c3ccc(C)o3)c1C#N)CCCC2 was tested. Which activity change, less the hit threshold did it give?
Answer: The activity change, less the hit threshold was 7.4% (active).

Question: For OC(CCN1CCOCC1)c1ccccc1 (stereo unspecified), which activity change, less the hit threshold is on record?
Answer: Its activity change, less the hit threshold is -33.4% (inactive).

Question: How did the activity change, less the hit threshold turn out when O=C(N1CCOCC1)N1CCC(c2nc(-c3ccc(S(=O)(=O)N4CCOCC4)cc3)no2)CC1 was run?
Answer: Its activity change, less the hit threshold is -23.6% (inactive).

Question: With Cc1cccc(NC(=S)N/N=C2/CCCCc3ccccc32)c1 as the compound, how does the activity change, less the hit threshold read?
Answer: The activity change, less the hit threshold was -20.4% (inactive).

Question: For CC1CCc2sc(-c3n[nH]c(=S)o3)cc2C1 (stereo unspecified), which activity change, less the hit threshold is on record?
Answer: The activity change, less the hit threshold was 20.7% (active).

Question: With COC(=O)c1sccc1NC(=O)CSc1ccccc1NS(=O)(=O)c1cc(Cl)ccc1Cl as the compound, how does the activity change, less the hit threshold read?
Answer: Its activity change, less the hit threshold is -17% (inactive).

Question: How did the activity change, less the hit threshold turn out when COc1cc(OC)cc(C(=O)NNC(=O)C(=O)Nc2cc(OC)c(Cl)cc2OC)c1 was run?
Answer: Its activity change, less the hit threshold is 49.6% (active).

Question: COc1ccc(CN(C)C(=O)c2cccc(NS(=O)(=O)c3ccccc3)c2)cc1F was tested. Which activity change, less the hit threshold did it give?
Answer: Its activity change, less the hit threshold is -13.5% (inactive).

Question: How did the activity change, less the hit threshold turn out when CN(Cc1ccsc1)C(=O)CCc1nnc(Cc2c[nH]c3ccccc23)o1 was run?
Answer: The activity change, less the hit threshold was -10.9% (inactive).

Question: For COc1cc(/C=C/C(=O)N[C@@H](Cc2c[nH]c3ccccc23)C(=O)O)ccc1O, which activity change, less the hit threshold is on record?
Answer: The activity change, less the hit threshold was -15.9% (inactive).

Question: With CCOc1cc(NC(=S)N2CCC(C(N)=O)CC2)c(C(=O)OC)cc1OCC as the compound, how does the activity change, less the hit threshold read?
Answer: Its activity change, less the hit threshold is -11.5% (inactive).

Question: With Cn1c(=O)c2c(ncn2CC(=O)OCc2ccccc2)n(C)c1=O as the compound, how does the activity change, less the hit threshold read?
Answer: The activity change, less the hit threshold was -14.2% (inactive).

Question: How did the activity change, less the hit threshold turn out when COc1ccccc1C(=O)NNC(=O)C(=O)Nc1ccc(C)cc1 was run?
Answer: The activity change, less the hit threshold was 132% (active).

Question: Which activity change, less the hit threshold does the source give for Cc1c(-c2ccccc2)sc2nc[nH]c(=S)c12 here?
Answer: The activity change, less the hit threshold was 43.6% (active).

Question: For COC(=O)c1sc(NC(=S)NC(=O)c2ccccc2C)nc1C, which activity change, less the hit threshold is on record?
Answer: Its activity change, less the hit threshold is 26.5% (active).

Question: For Cc1cc(=O)oc(C)c1C(=O)NCCC(C)C, which activity change, less the hit threshold is on record?
Answer: Its activity change, less the hit threshold is -6.2% (inactive).

Question: With O=C1CC(O)(C(F)(F)F)Oc2c1ccc1ccccc21 (stereo unspecified) as the compound, how does the activity change, less the hit threshold read?
Answer: The activity change, less the hit threshold was 28.3% (active).

Question: CCCCn1c(N)c(C(=S)NC(=O)CC(C)(C)C)c(=O)n(C)c1=O was tested. Which activity change, less the hit threshold did it give?
Answer: Its activity change, less the hit threshold is 9.2% (active).

Question: With N#Cc1cc(-c2ccccc2)nnc1Oc1ccccc1 as the compound, how does the activity change, less the hit threshold read?
Answer: Its activity change, less the hit threshold is -14.7% (inactive).

Question: For CCCOc1ccc(-c2c(C(=O)N/N=C/c3ccccc3OCC)nnn2-c2nonc2N)cc1, which activity change, less the hit threshold is on record?
Answer: The activity change, less the hit threshold was -19.7% (inactive).
